# The list is not random: actives were taken first. Their share in the collection is about 2.3%.
# IDH1 R132H inh – qHTS for Inhibitors of mutant isocitrate dehydrogenase 1 (IDH1): qHTS; Isocitrate dehydrogenase [NADP] cytoplasmic (Homo sapiens), O75874; IDH1-R132H enzyme, NADPH consumption, diaphorase/resazurin fluorescence; Potency, µM (titrated, usually from 76.6 µM), inactives show top-dose activity change, negative = inhibition, actives largely listed as inhibitors; 0.093% of 390,000 active; note: potency is the fitted concentration of half-maximal effect; % is set by controls: 0 for no effect and ±100 for the full control effect; nearly all actives have a fitted effect of over 65% in size
# Target sequence (O75874 whole entry R132H, stated change not applied): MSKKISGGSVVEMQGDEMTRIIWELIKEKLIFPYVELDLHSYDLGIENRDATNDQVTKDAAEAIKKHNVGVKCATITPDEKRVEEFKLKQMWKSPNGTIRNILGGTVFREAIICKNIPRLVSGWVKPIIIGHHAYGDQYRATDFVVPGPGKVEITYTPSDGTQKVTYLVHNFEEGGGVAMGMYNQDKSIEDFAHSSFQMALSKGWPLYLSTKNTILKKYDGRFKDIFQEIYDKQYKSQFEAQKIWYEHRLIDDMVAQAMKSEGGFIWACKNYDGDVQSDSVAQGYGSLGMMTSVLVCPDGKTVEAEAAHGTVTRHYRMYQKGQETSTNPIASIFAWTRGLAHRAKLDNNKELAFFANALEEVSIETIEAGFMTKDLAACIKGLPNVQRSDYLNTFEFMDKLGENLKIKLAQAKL
#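 IDH1-R132H (0.5 ug/mL dispensed) in pH 7.5 Tris buffer was preincubated 30 min with compound, then given a substrate mix of 0.016 mM NADPH and 2 mM alpha-KG for 80 min at room temperature; remaining NADPH was read by diaphorase/resazurin fluorescence.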
# A549 viability – Nrf2 qHTS screen for inhibitors: counterscreen for cytotoxicity; Potency, µM (titrated, usually from 46 µM), for inactives: at the highest dose activity change, negative = cytotoxicity, hits mostly inhibitors; A549 ARE-Fluc cells, CellTiter-Fluor viability, 18-24 h; 0.16% of 390,000 active; AID 504648, 2011; note: potency is the fitted concentration of half-maximal effect; % is set by controls: 0 for no effect and ±100 for the full control effect
#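 A549 ARE-Fluc cells in 5% FBS OPTI-MEM, 5000 cells/well, rested 2 h then exposed to compounds in concentration-response for 18-24 h at 37 °C. Viability by CellTiter-Fluor fluorescence (Ex 405/Em 525) after 30 min; luciferase luminescence (BugLite, 15 min, RT) read afterwards.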
# Apoferritin bind – qHTS Assay for Identification of Novel General Anesthetics. Ferritin light chain (Equus caballus), P02791. apoferritin/1-aminoanthracene competitive binding, fluorescence. Potency, µM (highest dose often 77.5 µM), for the others: at the highest dose activity change, negative = displacement, actives largely listed as inhibitors. 0.074% of 350,000 active; note: potency is the fitted concentration of half-maximal effect; % is set by controls: 0 for no effect and ±100 for the full control effect; nearly all actives have a fitted effect of over 20% in size
#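 Horse-spleen apoferritin (10 uM) was mixed with 50% saturated 1-aminoanthracene in PBS, exposed to compounds for 10 min at room temperature, and read for fluorescence (ex 380 nm, em 535 nm). Competitive displacement was fitted with a four-parameter Hill equation.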
# Nrf2 inh – Nrf2 qHTS screen for inhibitors | A549 ARE-Fluc reporter, luciferase luminescence, 18-24 h | Potency, µM (highest dose often 46 µM), for the others: at the top dose activity change, negative = inhibition, most hits filed as inhibitors | 2.1% of 360,000 active | AID 504444, 2011; note: potency is the fitted concentration of half-maximal effect; % is set by controls: 0 for no effect and ±100 for the full control effect; nearly all actives have a fitted effect of over 60% in size
#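 Quantitative HTS in A549 cells stably bearing an antioxidant response element-firefly luciferase construct. Inhibition of Nrf2-driven transcription was scored by luminescence after 18-24 h of compound exposure at 37 °C.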
# Giardia kill – Small Molecules that selectively kill Giardia lamblia: qHTS; Giardia lamblia trophozoite viability; activity change, % at 7.66 µM, hits read low; 0.15% of 340,000 active; AID 540267, 2011; in the data active = activity change below about -80%; inconclusive = between about -30% and that limit;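 note: parasites exposed to compound for two days anaerobically before the ATP read; % is set by controls: 0 for no effect and ±100 for the full control effect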
#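 Trophozoite viability was measured as ATP-dependent luminescence, read 15-30 min after reagent addition. Before that, parasites at 100 cells/well were exposed to compounds for 48 h, anaerobically, at 37 deg C.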
# Nrf2 activator – qHTS of Nrf2 Activators; AREc32 ARE-luciferase reporter (MCF7-derived line), luminescence, 24 h; Potency, µM (series often up to 46.1 µM), for inactives: top-dose activation, most hits filed as activators; 0.31% of 410,000 active; AID 624171, 2012; note: potency is the fitted concentration of half-maximal effect; % of control where 0% means no effect; nearly all actives have a fitted effect of over 65% in size
#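 Luciferase luminescence (Steady-Glo, 30 min at room temperature) served as the read-out of ARE activation in AREc32 cells treated with compounds for 24 hr at 37 deg C.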
# Starred values were filed as active, the others as inactive; ? = inconclusive; nt = no result given; [ ] = dose if it differs, or a comment. Unless noted, calls come from the whole dose curve; as a rule, active = well fitted curve in the direction sought with a large enough effect; inconclusive = small, poorly fitted or top-dose-only effect, or another doubt; inactive = no such curve, though single readings can be large; an effect the other way counts as inactive or inconclusive.
SMILES,IDH1 R132H inh,A549 viability,Apoferritin bind,Nrf2 inh,Giardia kill,Nrf2 activator
Cc1ccccc1-c1cc(C(=O)NCc2ccc(OC(F)(F)F)cc2)n(CC2CC(c3cccnc3)=NO2)n1 (configuration not stated),0.4%,-25.3%,nt,20.6µM*,-11.3,-2.6%
c1ccc2sc(C3CCN(Cc4nnnn4Cc4ccc5c(c4)OCO5)CC3)nc2c1,-4.1%,1.7%,-1.5%,?,-1.4,-0.2%
C[C@@H](C(=O)O)c1ccc(N2Cc3ccccc3C2=O)cc1,nt,nt,-5.3%[29.3 µM],nt,nt,nt
CC(C)CNS(=O)(=O)c1ccc(CCC(=O)N2CCN(c3ccccc3)CC2)cc1,-2.1%,?,-22.1%,10.3µM*,13.7,2.0%
O=[N+]([O-])c1ccc(O)c(/C=N/Nc2nn[nH]n2)c1,7.5%,-5.4%,-13.2%,-4.8%,1.3,2.2%
CCOc1ccc(C(=O)n2cnnc2N)cc1,0.6%,0.8%,6.1%,13µM*,-24.1,0.3%
CCc1nnc(SCc2nc(-c3ccccc3F)oc2C)c2cc3sccc3n12,2.1%,5.0%,-6.2%,-9.0%,nt,2.7%
O=C(Nc1ccc(CN2CCOCC2)cc1)c1ccc(Cl)cc1,11.1%,-18.4%,-6.7%,?,-2.0,4.4%
COc1cc(F)c(S(=O)(=O)N2CCN(S(=O)(=O)c3ccc4c(c3)OCCO4)CC2)c(F)c1,nt,-9.4%,nt,1.7%,nt,nt
CN(C)c1ccc(/C=C2\CCC/C(=C\c3ccccc3)C2=O)cc1,2.2%,-14.4%,5.6%,5.3%,-3.8,0.4%
C=C(c1ccccc1Cl)[n+]1ccccc1,6.4%,?,-13.1%,7.31µM*,29.0,0.3%
Cc1occc1C(=O)N(C)Cc1nc(-c2ccc(Cl)cc2)no1,-1.9%,?,-1.1%,20.6µM*,-8.0,4.4%
O=C(Nc1ccccc1)c1ccc(CN2CCc3ccccc3C2)cc1,-12.3%,0.8%,-8.8%,23.8%,5.7,8.3%
CCOC(=O)N1CCN(C(=O)c2ccc3c(c2)N(Cc2cccc(Cl)c2)C(=O)c2ccccc2S3=O)CC1 (configuration not stated),-17.4%,?,-19.1%,20.6µM*,-4.4,0.3%
COc1ccc(Cn2c(C)nc3c(c2=O)c2nc4ccccc4nc2n3Cc2ccco2)cc1,-5.7%,-17.2%,nt,18.4µM*,1.4,2.7%
CCc1noc(C)c1C(=O)Nc1nc(-c2ccc(OC)cc2OC)cs1,0.0%,-2.9%,nt,8.2µM*,9.0,0.3%
CCOc1ccc(N(CC(=O)Nc2cccc(OC)c2)S(=O)(=O)c2c(C)noc2C)cc1,4.9%,-9.6%,2.1%,?,3.0,-0.2%
COC(=O)C1=C(C)NC(=O)CC1c1cc2c(cc1Br)OCO2 (configuration not stated),13.7%,0.6%,-15.9%,-1.3%,-7.0,2.4%
COc1cccc(C2c3c(ncn(-c4ccccn4)c3=N)Oc3ccc4ccccc4c32)c1 (configuration not stated),nt,-5.6%,nt,?,nt,nt
O=C(CNc1ccc2ccccc2c1)N/N=C/c1ccc([N+](=O)[O-])o1,4.7%,-3.3%,?,-5.3%,-90.9*,16.5%
COc1ccc(CCNC(=O)c2ccc(Cl)c(S(=O)(=O)N(C)c3ccccc3)c2)cc1,5.0%,-24.2%,2.3%,18.4µM*,3.1,-0.2%
Cn1c(C(=O)N2CCN(c3cccc(C(F)(F)F)c3)CC2)cc2sccc21,1.1%,-28.5%,2.5%,25.9µM*,3.6,-0.1%
COc1ccc(-c2nc3cc(NC(=O)CSc4ccc(C)cc4)ccc3o2)cc1,nt,-20.3%,-9.1%,2.1%,nt,-1.2%
COCCCN1C(=O)c2[nH]nc(-c3ccccc3O)c2C1c1ccc(OCc2ccccc2)cc1 (configuration not stated),0.7%,?,-10.4%,25.9µM*,nt,-5.6%
CCN(CC)CCOC(=O)c1ccc(NC(=O)Cn2ncc3c([nH]c4ccc(C)cc43)c2=O)cc1,-10.3%,-10.1%,-1.4%,-3.9%,nt,8.0%

# Compound activity (PubChem)
